Compound activity from PubChem.
The list is not random: actives were taken first. Their share in the collection is about 1.3%.
EBV gp42 inh = blocks Epstein-Barr virus glycoprotein 42 binding. Q1HVG2. Fluorescence polarization binding assay, mP read-out. inhibition, % (tested at 21.74 µM). hit rate 0.42% among 220,000. AID 1085; in the data active = inhibition above about 50%
MCL1-BIM inh = MCL1-BIM-BH3 interaction inhibition (human). Q07820. GST-MCL1 / FITC-Bim-BH3 fluorescence polarization. inhibition, % at 10.9 µM. hit rate 0.68% among 320,000;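 active = inhibition above the mean inhibition of all tested compounds plus 3 SD, set per campaign, cut at about 40% in these data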;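 also: 0% = DMSO wells and 100% = unlabeled Bim-BH3 peptide control; higher means more loss of mP so more displacement of Bim peptide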
MEX-5 binding = C. elegans MEX-5 TCR-2 RNA binding activity; Q9XUB2; MEX-5/FITC-TCR2 RNA binding, fluorescence polarization; active compounds read low; activity score (negative = inhibition of binding), % at 10 µM; hit rate 0.38% among 300,000; AID 1832;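 active = inhibition past about -25% in most replicates, and total fluorescence under double the plate's negative control median, limit read from the data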;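 also: 0% = DMSO and -100% = 5 µM competing unlabeled TCR2 RNA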
GLD-1 RNA inh = GLD-1-TGE RNA interaction inhibition (C. elegans); hit rate 0.44% among 320,000; Q17339; purified GLD-1 + fluorescein TGE RNA, fluorescence polarization; AID 2280; inhibition, % at 5.96 µM;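 active = percent inhibition above a per-plate cutoff, the plate mean of test compounds plus 3 SD, cut at about 30% in these data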;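 also: 0% = DMSO wells with GLD-1 and probe and 100% = wells lacking GLD-1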
Target sequence (Q17339 whole entry, looked up): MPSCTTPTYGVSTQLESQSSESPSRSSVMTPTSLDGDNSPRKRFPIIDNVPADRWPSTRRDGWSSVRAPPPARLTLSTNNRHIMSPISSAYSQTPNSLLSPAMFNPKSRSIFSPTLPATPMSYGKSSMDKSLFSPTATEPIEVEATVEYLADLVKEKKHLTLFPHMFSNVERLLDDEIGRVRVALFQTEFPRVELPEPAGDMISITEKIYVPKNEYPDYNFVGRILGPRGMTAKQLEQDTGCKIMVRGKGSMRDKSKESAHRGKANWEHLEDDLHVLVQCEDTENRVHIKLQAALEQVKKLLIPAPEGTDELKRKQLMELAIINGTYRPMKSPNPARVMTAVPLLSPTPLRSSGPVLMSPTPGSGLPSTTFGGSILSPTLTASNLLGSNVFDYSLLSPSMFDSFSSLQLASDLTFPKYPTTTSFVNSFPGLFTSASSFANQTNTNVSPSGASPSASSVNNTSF
BCLXL inh = inhibitors of human Bcl-xL; Q07817; GST-Bcl-xL / FITC-Bim BH3 peptide fluorescence polarization; inhibition, % at 10.9 µM; hit rate 0.7% among 320,000; AID 2129;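 active = inhibition above the mean of all tested compounds plus 3 SD, cutoff set per campaign, cut at about 30% in these data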;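 also: 0% = DMSO wells and 100% = unlabeled Bim-BH3 peptide competitor; inhibitors lower millipolarization by displacing the labeled peptide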
* marks the source's active call; other numbers are inactive results; ? = inconclusive; nt = not tested or not shown.

SMILES	EBV gp42 inh	MCL1-BIM inh	MEX-5 binding	GLD-1 RNA inh	BCLXL inh
Cc1ccc[n+](-c2nc3ccccc3nc2C(=C=[N-])C#N)c1	-7	-1	1	-22	6
CC(C)S(=O)(=O)c1csc(NC(=O)Nc2cc(Cl)ccc2Cl)c1Cl	-3	8	2	2	12
COCCN(C(=O)COC(=O)C(c1ccccc1)c1ccccc1)c1c(N)n(Cc2ccccc2)c(=O)[nH]c1=O	nt	0	1	3	-2
Cc1nn(C)c2c(=O)c(=O)c2n(C)[nH]1	-11	-1	1	0	1
Cc1cc(-c2cc(C(=O)Nc3ccccc3)on2)nc(NC2CCCC2)n1	nt	-1	2	4	2
CCOc1cc2c3c(c1)C(C)=CC(C)(C)N3C(=O)C2=O	-1	3	-1	3	3
COc1cccc(CCN2C(=O)C(=O)N([C@@H](CNCc3ccccc3)Cc3ccccc3F)C[C@@H]2C(C)(C)C)c1	nt	6	nt	181*	5
CSc1nc(O)c(N=Nc2ccc(F)cc2F)c(=O)[nH]1	nt	42*	4	-12	37*
CN(C)S(=O)(=O)c1cc(NC(=O)CN2CCc3ccccc32)ccc1Cl	-9	45*	-8	24	45*
Cc1cccc[n+]1C1C(c2ccc([N+](=O)[O-])cc2)C(C#N)=C(C(=C=[N-])C#N)NC1(O)C1CC1 (stereo unspecified)	-23	25	-6	19	31*
Cn1cc(C2=C(c3ccc(Cl)cc3Cl)C(=O)NC2=O)c2ccccc21	nt	24	?	-10	60*
Cn1c(-c2ccc(C=O)s2)nc2c3ccccc3c3ccccc3c21	94*	-10	47	-8	4
COC(=O)CCC(=O)OC1(C)C(=O)C2=CN(C3CC3)C(c3ccc(OC)cc3)=CC2=C(Br)C1=O (stereo unspecified)	nt	25	-7	9	25
CCOC(=O)c1c(NC(=O)CC2Nc3ccccc3NC2=O)sc(C)c1C (stereo unspecified)	-120	-10	-35*	-6	1
CCCCCN1C=CC=C/C1=C\C=C(C#N)C#N	-21	-29	-37*	-44	-22
O=C(COC(=O)c1cnccn1)Nc1ncc(Cl)cc1Cl	nt	33	-7	22	34*
C[N+](C)(C)CC(=O)N/N=C/c1c2ccccc2cc2ccccc12	nt	9	-3	-18	12
CC(C(=O)NCc1cccnc1)c1ccc([N+](=O)[O-])cc1 (stereo unspecified)	nt	-5	0	4	-4
O=S(=O)(Nc1cccc2c1ccc1cccn12)c1cccs1	-18	-1	1	1	6
CC(C)(C)C(=O)NC1CCN(CC(=O)Nc2ccc3c(c2)OCO3)CC1	nt	7	2	0	2
Cc1nn(-c2ccccc2)c(N2CCCC2)c1/C=C1\N=C(c2ccc(F)cc2)OC1=O	82*	-17	?	-5	1
CC1(c2nnc(Cc3ccccc3)o2)CC(c2ccc(OC(F)(F)F)cc2)=NO1 (stereo unspecified)	nt	2	3	-4	6
COc1ccc(C(=O)CSc2nnc(CNC(=O)c3ccco3)n2C)cc1	-5	0	4	4	-2
Cn1cccc1/C=C1\SC(=S)N(NC(=O)c2ccccc2Cl)C1=O	-173	-102	nt	-118	-63
Oc1[nH]c2ccccc2c1N=NC(=S)N1CCOCC1	-7	7	-41*	-2	0
SMILES	EBV gp42 inh	MCL1-BIM inh	MEX-5 binding	GLD-1 RNA inh	BCLXL inh
CCC(NC(=O)c1ccc2nc(Cc3ccc(OC)cc3)oc2c1)c1ccncc1 (stereo unspecified)	nt	9	2	10	6
O=C(NNc1ccccc1)C(=O)NNS(=O)(=O)c1ccc([N+](=O)[O-])cc1	-3	19	-35*	8	12
Cc1ccc(N2C(=O)CN(Cc3ccccc3)C2=S)cc1C	nt	-2	1	2	-3
CCC1(C)CC2(CCCN(CCC(=O)c3ccccc3)C2)CCO1 (stereo unspecified)	-6	5	0	-1	3
Oc1oc(-c2ccccc2)nc1C=Nc1cccc2ccccc12	75*	-5	-2	1	2
CCOC(=O)C1=C(C)OC(N)=C(C#N)C1c1ccc(C)s1 (stereo unspecified)	3	30	-2	22	31*
CN1CCN(c2nc(-c3ccccc3)nc(-c3ccccc3)c2C#N)CC1	2	0	-26*	8	2
O=C(CC1Nc2ccccc2NC1=O)NCCCN1CCCCCC1 (stereo unspecified)	-12	9	2	-11	6
C/C(=N/OC(=O)c1ccc(Cl)cc1Cl)c1oc(C)nc1C	-12	4	-1	-1	6
